Source: PubChem BioAssay (NCATS)
Records with an inconclusive call do not appear. Activity calls are given as the source filed them. The call rests on the fitted dose curve; in most records, active means well fitted inhibition curve with a large enough effect; inconclusive means small, poorly fitted or top-dose-only effect; inactive means flat fitted curve, though single readings scatter.
Potency means the concentration at half of the fitted maximal effect.

These compounds were tested on CP305 (assay: qHTS profiling for inhibitors of Plasmodium falciparum proliferation (AID 504749; further: nearly all actives have a fitted effect of over 60% in size;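 on activity, negative = inhibition: 0% = DMSO vehicle and full inhibition = artemisinin control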)). Details: P. falciparum in erythrocytes, SYBR Green DNA, 72 h; series mostly up to 28.7 µM; activity, negative = inhibition: at the top concentration.
Summary of the method: (§1)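 P. falciparum-infected erythrocytes (0.3% parasitemia, 2.5% hematocrit final) were exposed to compounds for 72 h at 37 C in 5% CO2, then lysed with SYBR Green buffer overnight at room temperature; parasite DNA fluorescence was normalized to artemisinin and DMSO controls.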
COC(=O)Nc1nc2ccc(C(=O)c3cccs3)cc2[nH]1 was tested, and the “activity, negative = inhibition” value was 3.31% (inactive). Clc1ccccc1C(c1ccccc1)(c1ccccc1)n1ccnc1 was tested, and the Potency was 5.1 µM (active). For Cc1cn([C@H]2C=C[C@@H](CO)O2)c(=O)[nH]c1=O, the “activity, negative = inhibition” value was -6.23% (inactive). CCOC(=O)c1ncn2c1CN(C)C(=O)c1cc(F)ccc1-2 was tested, and the “activity, negative = inhibition” value was 7.38% (inactive). In the case of CCC1(c2ccccc2)C(=O)NCNC1=O, the “activity, negative = inhibition” value is reported as 6.27% (inactive). For CC#C[C@]1(O)CC[C@H]2[C@@H]3CCC4=CC(=O)CCC4=C3[C@@H](c3ccc(N(C)C)cc3)C[C@@]21C, the Potency was 12 µM (active). In the case of O=C1c2c(O)ccc(O)c2C(=O)c2c(NCCNCCO)ccc(NCCNCCO)c21, the Potency is reported as 5.1 µM (active). For CN(Cc1cnc2nc(N)nc(N)c2n1)c1ccc(C(=O)N[C@@H](CCC(=O)O)C(=O)O)cc1, the “activity, negative = inhibition” value was -1.18% (inactive). For CC(C)NCC(O)COc1ccc(CCOCC2CC2)cc1 (stereo not drawn), the “activity, negative = inhibition” value was -15.4% (inactive). With Nc1nc2c(ncn2COC(CO)CO)c(=O)[nH]1 the “activity, negative = inhibition” value was -6.17% [at 12.8 µM] (inactive). In the case of O=C(Nc1ccc([N+](=O)[O-])cc1Cl)c1cc(Cl)ccc1O, the Potency is reported as 2.13 µM (active). For Clc1ccc2c(c1)C(N1CCNCC1)=Nc1ccccc1O2, the “activity, negative = inhibition” value was -13.4% (inactive). With OCCN1CCN(CCCN2c3ccccc3Sc3ccc(C(F)(F)F)cc32)CC1 the Potency was 9.53 µM (active). With COc1nc(C)nc(Cl)c1NC1=NCCN1 the “activity, negative = inhibition” value was 0.873% [at 12.8 µM] (inactive). In the case of CC(COc1ccccc1)N(CCCl)Cc1ccccc1 (stereo not drawn), the “activity, negative = inhibition” value is reported as -19.8% (inactive). With CC(C)(Oc1ccc(C2CC2(Cl)Cl)cc1)C(=O)O (stereo not drawn) the “activity, negative = inhibition” value was 4.36% (inactive). With NC12CC3CC(CC(C3)C1)C2 the “activity, negative = inhibition” value was -4.48% (inactive). COc1ccccc1OCCNCC(O)COc1cccc2[nH]c3ccccc3c12 (stereo not drawn) was tested, and the “activity, negative = inhibition” value was -13% (inactive). In the case of CN(C)C(=N)N=C(N)N, the “activity, negative = inhibition” value is reported as -23.1% [at 12.8 µM] (inactive). CC12CC3CC(C)(C1)CC(N)(C3)C2 was tested, and the “activity, negative = inhibition” value was 9.25% (inactive). CN(C)CCCN1c2ccccc2CCc2ccc(Cl)cc21 was tested, and the “activity, negative = inhibition” value was -27.6% (inactive). For CC(C)NCC(O)c1ccc(O)c(O)c1 (stereo not drawn), the “activity, negative = inhibition” value was -8.45% (inactive). CNCCCC12CCC(c3ccccc31)c1ccccc12 was tested, and the “activity, negative = inhibition” value was -23.4% (inactive). In the case of CC(=O)OCC(CCn1cnc2cnc(N)nc21)COC(C)=O, the “activity, negative = inhibition” value is reported as -1.36% (inactive).

These compounds were tested on CP315 in the same assay as above. Details: P. falciparum in erythrocytes, SYBR Green DNA, 72 h; series mostly up to 28.7 µM; activity, negative = inhibition: at the top concentration.
Summary of the method: as §1
With COC(=O)Nc1nc2ccc(C(=O)c3cccs3)cc2[nH]1 the “activity, negative = inhibition” value was -0.255% (inactive). Clc1ccccc1C(c1ccccc1)(c1ccccc1)n1ccnc1 was tested, and the Potency was 2.03 µM (active). Cc1cn([C@H]2C=C[C@@H](CO)O2)c(=O)[nH]c1=O was tested, and the “activity, negative = inhibition” value was 2.11% (inactive). In the case of CCOC(=O)c1ncn2c1CN(C)C(=O)c1cc(F)ccc1-2, the “activity, negative = inhibition” value is reported as -4.08% (inactive). With CCC1(c2ccccc2)C(=O)NCNC1=O the “activity, negative = inhibition” value was 1.9% (inactive). CN(C)CCC=C1c2ccccc2C=Cc2ccccc21 was tested, and the “activity, negative = inhibition” value was -5.69% (inactive). CCCCc1oc2ccccc2c1C(=O)c1cc(I)c(OCCN(CC)CC)c(I)c1 was tested, and the “activity, negative = inhibition” value was -14.5% (inactive). In the case of CN(C)CCOC(c1ccccc1)c1ccccc1, the “activity, negative = inhibition” value is reported as 2.79% (inactive). O=C1c2c(O)ccc(O)c2C(=O)c2c(NCCNCCO)ccc(NCCNCCO)c21 was tested, and the Potency was 6.42 µM (active). With O=C(c1ccc(OCCN2CCCCC2)cc1)c1c(-c2ccc(O)cc2)sc2cc(O)ccc12 the Potency was 19 µM (active). With CN(Cc1cnc2nc(N)nc(N)c2n1)c1ccc(C(=O)N[C@@H](CCC(=O)O)C(=O)O)cc1 the “activity, negative = inhibition” value was -0.044% (inactive). For CC(C)NCC(O)COc1ccc(CCOCC2CC2)cc1 (stereo not drawn), the “activity, negative = inhibition” value was -3% (inactive). In the case of Nc1nc2c(ncn2COC(CO)CO)c(=O)[nH]1, the “activity, negative = inhibition” value is reported as 3.23% [at 12.8 µM] (inactive). CN1CCC(=C2c3ccccc3CC(=O)c3sccc32)CC1 was tested, and the “activity, negative = inhibition” value was -14.1% (inactive). With Clc1ccc2c(c1)C(N1CCNCC1)=Nc1ccccc1O2 the “activity, negative = inhibition” value was -10.2% (inactive). For OCCN1CCN(CCCN2c3ccccc3Sc3ccc(C(F)(F)F)cc32)CC1, the Potency was 12 µM (active). Clc1ccc(C(c2ccccc2Cl)C(Cl)Cl)cc1 (stereo not drawn) was tested, and the “activity, negative = inhibition” value was -15.7% (inactive). COc1nc(C)nc(Cl)c1NC1=NCCN1 was tested, and the “activity, negative = inhibition” value was -7.6% [at 12.8 µM] (inactive). In the case of CC(COc1ccccc1)N(CCCl)Cc1ccccc1 (stereo not drawn), the “activity, negative = inhibition” value is reported as -1.72% (inactive). With CC1(CN2CCC(n3c(=O)[nH]c4ccccc43)CC2)OCc2ccccc2-n2cccc21 (stereo not drawn) the “activity, negative = inhibition” value was -1.09% (inactive). In the case of CC(C)(Oc1ccc(C2CC2(Cl)Cl)cc1)C(=O)O (stereo not drawn), the “activity, negative = inhibition” value is reported as 1.03% (inactive). NC12CC3CC(CC(C3)C1)C2 was tested, and the “activity, negative = inhibition” value was -0.598% (inactive). In the case of COc1ccccc1OCCNCC(O)COc1cccc2[nH]c3ccccc3c12 (stereo not drawn), the “activity, negative = inhibition” value is reported as -5.14% (inactive). With CC12CC3CC(C)(C1)CC(N)(C3)C2 the “activity, negative = inhibition” value was -2.94% (inactive). In the case of CN(C)CCCN1c2ccccc2CCc2ccc(Cl)cc21, the “activity, negative = inhibition” value is reported as -10.7% (inactive). For CC(C)NCC(O)c1ccc(O)c(O)c1 (stereo not drawn), the “activity, negative = inhibition” value was -3.84% (inactive). In the case of Nc1c2c(nc3ccccc13)CCCC2, the “activity, negative = inhibition” value is reported as -7.66% (inactive). With CNCCCC12CCC(c3ccccc31)c1ccccc12 the “activity, negative = inhibition” value was -10.2% (inactive). In the case of CC(=O)OCC(CCn1cnc2cnc(N)nc21)COC(C)=O, the “activity, negative = inhibition” value is reported as 3.13% (inactive).

Each compound was assayed on CP325 in the same assay as above. Details: P. falciparum in erythrocytes, SYBR Green DNA, 72 h; series mostly up to 28.7 µM; activity, negative = inhibition: at the top concentration.
Summary of the method: as §1
COC(=O)Nc1nc2ccc(C(=O)c3cccs3)cc2[nH]1 was tested, and the “activity, negative = inhibition” value was 0.147% (inactive). In the case of Clc1ccccc1C(c1ccccc1)(c1ccccc1)n1ccnc1, the Potency is reported as 1.81 µM (active). Cc1cn([C@H]2C=C[C@@H](CO)O2)c(=O)[nH]c1=O was tested, and the “activity, negative = inhibition” value was 1.99% (inactive). CCOC(=O)c1ncn2c1CN(C)C(=O)c1cc(F)ccc1-2 was tested, and the “activity, negative = inhibition” value was -1.77% (inactive). CCC1(c2ccccc2)C(=O)NCNC1=O was tested, and the “activity, negative = inhibition” value was -3.13% (inactive). For CN(C)CCC=C1c2ccccc2C=Cc2ccccc21, the “activity, negative = inhibition” value was -19.2% (inactive). In the case of CN(Cc1cnc2nc(N)nc(N)c2n1)c1ccc(C(=O)N[C@@H](CCC(=O)O)C(=O)O)cc1, the “activity, negative = inhibition” value is reported as -12.4% (inactive). CC(C)NCC(O)COc1ccc(CCOCC2CC2)cc1 (stereo not drawn) was tested, and the “activity, negative = inhibition” value was -12.8% (inactive). Nc1nc2c(ncn2COC(CO)CO)c(=O)[nH]1 was tested, and the “activity, negative = inhibition” value was 0.852% [at 12.8 µM] (inactive). With COc1ccc(CCN(C)CCCC(C#N)(c2ccc(OC)c(OC)c2)C(C)C)cc1OC (stereo not drawn) the “activity, negative = inhibition” value was 0.771% (inactive). For Clc1ccc2c(c1)C(N1CCNCC1)=Nc1ccccc1O2, the “activity, negative = inhibition” value was -6.37% (inactive). For OCCN1CCN(CCCN2c3ccccc3Sc3ccc(C(F)(F)F)cc32)CC1, the Potency was 6.75 µM (active). Clc1ccc(C(c2ccccc2Cl)C(Cl)Cl)cc1 (stereo not drawn) was tested, and the “activity, negative = inhibition” value was -19.1% (inactive). For COc1nc(C)nc(Cl)c1NC1=NCCN1, the “activity, negative = inhibition” value was 0.0293% [at 12.8 µM] (inactive). For CC(COc1ccccc1)N(CCCl)Cc1ccccc1 (stereo not drawn), the “activity, negative = inhibition” value was -18.3% (inactive). In the case of CC1(CN2CCC(n3c(=O)[nH]c4ccccc43)CC2)OCc2ccccc2-n2cccc21 (stereo not drawn), the “activity, negative = inhibition” value is reported as -7.74% (inactive). For CC(C)(Oc1ccc(C2CC2(Cl)Cl)cc1)C(=O)O (stereo not drawn), the “activity, negative = inhibition” value was 6.64% (inactive). In the case of NC12CC3CC(CC(C3)C1)C2, the “activity, negative = inhibition” value is reported as -0.708% (inactive). With COc1ccccc1OCCNCC(O)COc1cccc2[nH]c3ccccc3c12 (stereo not drawn) the “activity, negative = inhibition” value was -18% (inactive). With CN(C)C(=N)N=C(N)N the “activity, negative = inhibition” value was -20.3% [at 12.8 µM] (inactive). With CC12CC3CC(C)(C1)CC(N)(C3)C2 the “activity, negative = inhibition” value was 11.4% (inactive). With CN(C)CCCN1c2ccccc2CCc2ccc(Cl)cc21 the “activity, negative = inhibition” value was -19.3% (inactive). With CC(C)NCC(O)c1ccc(O)c(O)c1 (stereo not drawn) the “activity, negative = inhibition” value was -6.69% (inactive). With CNCCCC12CCC(c3ccccc31)c1ccccc12 the “activity, negative = inhibition” value was -15% (inactive). With CC(=O)OCC(CCn1cnc2cnc(N)nc21)COC(C)=O the “activity, negative = inhibition” value was -2.57% (inactive).
